# Reference: paper PMC4336329 (PLoS ONE, 2015)
# About 14,000 (4.5%) of roughly 310,000 compounds showed an effect of 50% or more. The effect is printed as a negative number. The entries come from a sample that favours strong results as a whole.
# Target: human ether-à-go-go-related gene (hERG) potassium channel (human, UniProt Q12809)
# Experiment: primary screen, population patch clamp on CHO cells stably expressing hERG; higher = less effect of the substance
# 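Also: peak tail current of the secondary pulse compared with the same well before compound.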
# Chain of human ether-à-go-go-related gene (hERG) potassium channel (Q12809 whole entry, looked up): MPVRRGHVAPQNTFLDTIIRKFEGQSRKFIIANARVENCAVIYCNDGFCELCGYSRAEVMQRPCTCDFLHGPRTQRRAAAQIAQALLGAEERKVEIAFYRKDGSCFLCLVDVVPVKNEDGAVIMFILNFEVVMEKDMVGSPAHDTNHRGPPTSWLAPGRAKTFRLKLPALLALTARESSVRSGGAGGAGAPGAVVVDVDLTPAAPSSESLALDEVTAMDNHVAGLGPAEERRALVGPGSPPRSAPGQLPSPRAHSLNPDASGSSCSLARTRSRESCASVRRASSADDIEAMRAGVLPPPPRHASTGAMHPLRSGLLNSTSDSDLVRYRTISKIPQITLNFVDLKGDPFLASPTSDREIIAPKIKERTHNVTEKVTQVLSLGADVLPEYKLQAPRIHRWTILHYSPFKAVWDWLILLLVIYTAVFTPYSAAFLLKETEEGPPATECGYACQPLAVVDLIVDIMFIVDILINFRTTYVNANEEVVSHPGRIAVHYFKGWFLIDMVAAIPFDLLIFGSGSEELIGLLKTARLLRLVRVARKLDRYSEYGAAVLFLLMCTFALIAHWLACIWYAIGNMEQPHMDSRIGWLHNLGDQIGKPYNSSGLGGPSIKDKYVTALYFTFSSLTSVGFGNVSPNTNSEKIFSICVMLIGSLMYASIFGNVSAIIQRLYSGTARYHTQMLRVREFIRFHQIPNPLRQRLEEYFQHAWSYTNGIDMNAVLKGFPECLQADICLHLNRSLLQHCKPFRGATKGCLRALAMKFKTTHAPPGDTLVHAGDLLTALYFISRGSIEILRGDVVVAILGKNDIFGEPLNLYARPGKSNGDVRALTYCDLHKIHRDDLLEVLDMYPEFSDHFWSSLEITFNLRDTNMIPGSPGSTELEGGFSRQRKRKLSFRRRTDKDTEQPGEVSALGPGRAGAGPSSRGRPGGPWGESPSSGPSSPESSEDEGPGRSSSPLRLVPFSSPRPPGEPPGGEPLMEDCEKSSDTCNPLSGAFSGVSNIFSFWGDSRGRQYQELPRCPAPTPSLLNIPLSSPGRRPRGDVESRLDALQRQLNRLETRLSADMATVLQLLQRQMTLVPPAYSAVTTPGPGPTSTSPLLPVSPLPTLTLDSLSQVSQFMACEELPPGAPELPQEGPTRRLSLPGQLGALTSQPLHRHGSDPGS
row,Compound,"hERG current change (%, negative = inhibition) at 10uM [%]"
1,O=C1CCC(C(=O)N2CCCC2)CN1CCc1cccc(F)c1 (centres unmarked),4.37
2,CCOc1ccc(OCCOCCN2CCCC2)cc1.O=C(O)C(=O)O,0.376
3,CCCCCn1c(CN2CCN(C)CC2)nc2c1c(=O)n(C)c(=O)n2C,-33.1
4,O=C(COc1ccccc1)NNc1nc2c(F)cc(F)cc2s1,-62.6
5,O=C1[C@@H]2C(Cc3ccc(O)cc3)NC3(C(=O)Nc4ccc(F)cc43)[C@@H]2C(=O)N1c1ccc(F)cc1 (some centres unmarked),10.1
6,CCOCCn1c(SCc2ccc(C)cc2)nc2c1c(=O)[nH]c(=O)n2C,14.5
7,O=C(NCCCn1ccnc1)/C(=C/c1cccs1)NC(=O)c1ccco1,-50.8
8,Cc1ccc(NC(=O)CN(C)C(=O)CSc2nc3ccccc3o2)cc1,-20.5
9,CNCC[C@H](Oc1cccc2ccccc12)c1cccs1.Cl,-36
10,CN(C)c1ccc(CN2CCCCC2)cc1,14.9
11,CCOc1ccc(C(=O)NCC(=O)OCc2c(C)noc2C)cc1OCC,23.2
12,CCOP(=O)(OCC)C(O)c1ccc(OC)c(OC)c1 (centres unmarked),15.6
13,CC(C)[C@@H](C(=O)NC1CCN(Cc2ccccc2)CC1)N1C(=O)N2CCc3c([nH]c4ccccc34)[C@@]2(C)C1=O,-74.6
14,Cc1cc(C)n2cc(CSc3ccc(Cl)cc3)nc2n1,-64.9
15,Cc1ccc(N2CC(C(=O)N3CCCCC3)CC2=O)cc1C (centres unmarked),-21.2
16,CCOc1ccc(S(=O)(=O)N2CCOCC2)cc1[N+](=O)[O-],-52.2
17,CCC(C)(C)n1nnnc1C(c1ccc(OC)c(OC)c1)N1CCN(c2ccccc2)CC1 (centres unmarked),-39.5
18,CCOc1ccccc1CN1CCC(O)CC1,12.1
19,CC[C@H](C)[C@H](NC(N)=O)C(=O)NCCc1ccc(OC)c(OC)c1,20.1
20,COCCn1c(=S)[nH]c2cc(C(=O)NCCCN3CCOCC3)ccc2c1=O,8.93
21,O=C(c1ccc2c(=O)n3c(nc2c1)CCC3)N1CCN(S(=O)(=O)c2cccc(F)c2)CC1,-4.8
22,O=C(O)C1=C[C@@H](c2ccc(C(F)(F)F)cc2)C[C@@H](OCc2ccc(CO)cc2)O1,16.7
23,CCOC(=O)c1c(CN2CCOCC2)oc2ccc(OC)cc12,-7.29

row,Compound,"hERG current change (%, negative = inhibition) at 10uM [%]"
1,Cc1ccc(O)c(NC(=O)c2ccc3c(c2)C(=O)N(Cc2ccco2)C3=O)c1,3.81
2,CC(C)c1ccc(OCC(=O)NC2=NCCS2)cc1,1.4
3,Cc1ccc(C(=O)NC(C)c2ccc(-n3ccnc3)cc2)o1 (centres unmarked),-37.4
4,CCOC(=O)c1cnc2c(C)cc(Cl)cc2c1NCCCN1CCOCC1,1.44
5,COc1ccc(S(=O)(=O)N2CCC(N3CCN(c4ccccc4OC)CC3)CC2)cc1,-66.5
6,COc1cc(OC)cc(-c2nnc(SCC(=O)N3CCOCC3)o2)c1,9.82
7,CC(C(=O)O)n1cc(Cl)cn1 (centres unmarked),8.82
8,Cc1ccnc(SC2CC(=O)N(c3ccc([N+](=O)[O-])cc3)C2=O)n1 (centres unmarked),-26.8
9,CSc1n[nH]c(NCc2cccs2)n1,8.8
10,c1ccc(-c2onc(-c3ccco3)c2-c2ccc3c(c2)OCO3)cc1,2
11,CCOc1ccc(N2C(=O)C3CCCN3C2=O)cc1 (centres unmarked),10.1
12,Nc1cnc(Nc2ccc(Br)cc2)nc1N.O=S(=O)(O)O,-8.72
13,Cc1ccc(N2C(=O)C(CN3CCOCC3)C2c2ccccc2)cc1 (centres unmarked),-26.5
14,CC(C)(CC(=O)O)CC(=O)N1CCCN(c2nccc(C(F)(F)F)n2)CC1,17.8
15,CN(Cc1nc2ccc(F)cc2[nH]1)Cc1nc(CC2CC2)no1,-12.3
16,Cc1nc2ccccc2n1/N=C/c1ccc([N+](=O)[O-])s1,-12.3
17,CCn1c(=O)c(C(=O)CN2CCOCC2)c(N)n(Cc2ccccc2)c1=O,-19
18,CCCCN(C)CCCNC(=O)c1cc(-c2cccs2)nc2ccccc12,-85.6
19,Cc1sc2c(c1C)c(=O)n(-c1ccc(Cl)cc1)c(=O)n2Cc1cc(=O)n2ccccc2n1,-36.4
20,COc1ccc(CNC(=O)N2CCN(c3ccc(F)cc3)CC2)cc1Cl,-26.1
21,Cc1cc2c(cc1S(=O)(=O)CCC(=O)Nc1cccc(C(F)(F)F)c1)OCC(=O)N2,-54
22,O=C(NCCOc1ccccc1F)c1ccc2c(=O)n3c(nc2c1)CCC3,-20.8
23,Cc1ccc(C)c2sc(N)nc12,22.6

row,Compound,"hERG current change (%, negative = inhibition) at 10uM [%]"
1,C=CCN(C(=O)CNC(=O)c1ccco1)C(C(=O)NC1CCCCC1)c1ccccc1 (centres unmarked),1.1
2,CCCCCCCN1C2=NCCCN2c2ccccc21.Cl,-58.5
3,CC(/C=C/c1ccccc1)=N\NC(=O)CNC(=O)c1ccccc1Cl,7.15
4,O=CN1CCN(C(C(=O)NC2CCCCC2)c2ccc(Cl)cc2)CC1 (centres unmarked),-15
5,O=C(NCc1ccc(Cl)cc1)C1CCN(S(=O)(=O)c2cccs2)CC1,-3.7
6,CNC(=O)c1c[nH]n2c(=O)c(Cc3ccccc3F)c(C)nc12,16.9
7,CC(=O)NC1CC2CCCC(C1)N2CC(=O)Nc1ccccc1 (centres unmarked),4.65
8,O=C1CCNc2c(Cl)cc(Cl)cc21,-2.74
9,O=C(CNC(=O)c1ccccc1F)OCc1nc2ccccc2s1,20.6
10,COc1cc(C(=O)OCC(=O)N2CCOCC2)c([N+](=O)[O-])cc1OC,14.5
11,CCOc1ccc(CN2CCN(S(=O)(=O)c3ccc(NC(C)=O)cc3)CC2)cc1.O=C(O)C(=O)O,-50.4
12,COc1ccc(-n2cc(-c3ccc(Br)cc3)[nH]c2=S)cc1,18
13,COc1ccc(-c2nnc(N3CCOCC3)c3ccccc23)cc1,-2.78
14,CCN1CCN(C(c2cccs2)C(C)NC(=O)c2cccc(OC)c2)CC1 (centres unmarked),-4.05
15,CCN1CCN(c2nnc(-c3ccc(F)cc3)c3ccccc23)CC1,-48.4
16,CCc1ccc(N2CC(C(=O)OCC(=O)Nc3ccc([N+](=O)[O-])cc3)CC2=O)cc1 (centres unmarked),-36.9
17,COCCCn1c(=N)c(C(N)=S)cc2c(=O)n3cccc(C)c3nc21,-84.3
18,CC(C)CCNC(=O)C(c1ccncc1)N(CC1CCCO1)C(=O)Cn1nnc(-c2ccc(F)cc2)n1 (centres unmarked),-64.8
19,CN(CCc1ccccn1)C(=O)c1cccnc1Oc1ccccc1,11.3
20,Cc1ccc(CN2CC(C(=O)Nc3ccc(S(=O)(=O)Nc4cc(C)nc(C)n4)cc3)CC2=O)cc1 (centres unmarked),15.6
21,Cc1ccc(C)c(S(=O)(=O)NCCCc2ccccc2)c1,-1.65
22,O=C(c1ccc2nc(N3CCOCC3)sc2c1)N1CCC(Cc2ccccc2)CC1,-63.2
23,O=C(Nc1cccc2nsnc12)c1ccc(-c2cccc(Cl)c2)o1,10.4

row,Compound,"hERG current change (%, negative = inhibition) at 10uM [%]"
1,Cc1cc(OC2CCCCC2)nc(NCc2ccccc2)n1,1.82
2,COc1cccc(CN2CCN(Cc3nc4c(s3)CCCC4)CC2CCO)c1 (centres unmarked),-48.5
3,COc1cccc(CNC(C)(C)CO)c1OCc1ccc(Cl)cc1.Cl,-56.6
4,NC(=O)c1sc2nc(-c3ccccc3)ccc2c1N,18.7
5,O=C(CCN1C(=O)S/C(=C\c2cccs2)C1=O)Nc1nccs1,9.41
6,Cc1cc(=O)n(CC(=O)Nc2cc(Cl)ccc2C)c(C(C)C)n1,-1.59
7,O=C(NCCCN1CCC(Cc2ccccc2)CC1)C1CC(=O)N(C2CCCC2)C1 (centres unmarked),-34.8
8,COC(=O)c1cc(Br)c(=O)n(-c2ccc(F)cc2)c1,-63.9
9,COC(=O)c1ccc(Oc2nc(NC(C)C)nc(N(C)C)n2)cc1,12.5
10,Cc1ccc(S(=O)(=O)N2CCN(C(=O)c3ccc(-n4cncn4)c([N+](=O)[O-])c3)CC2)cc1,-52.5
11,CCOC(=O)c1cnc2c(CC)cccc2c1NCCCN1CCOCC1,-35.6
12,O=C(NCCCNc1ccnc2cc(Cl)ccc12)c1ccccc1F,-72.4
13,Clc1ccc(-n2ncc3c(NCCN4CCOCC4)ncnc32)cc1,-34.7
14,O=C(Nc1ccccc1SCC1CSc2nc3ccccc3c(=O)n21)c1ccccc1 (centres unmarked),-67.7
15,CCOc1ccc([N+](=O)[O-])cc1CNCCc1ccccc1.Cl,-45.5
16,Cc1cc(C)cc(NC(=O)C2CCN(S(=O)(=O)c3ccc4c(c3)NC(=O)C(C)S4)CC2)c1 (centres unmarked),8.79
17,COc1ccccc1N1CCN(CC(=O)NCc2ccc(Cl)cc2)CC1,-0.607
18,COc1cccc(C(=O)C2CCCN(Cc3cnn(C(C)C)c3)C2)c1 (centres unmarked),-43.6
19,O=C(COc1ccccc1)Nc1cccc(-c2nc3ccccc3[nH]2)c1,-67
20,COc1ccc(N2CCN(C(=O)c3cc(=O)[nH]c4ccccc34)CC2)cc1,-0.412
